High-throughput results from PubChem.
Rows were chosen to be rich in hits. Some 2.9% of all compounds tested hit in one or more screens of this group.
p53null 39C tox – kills p53 null cells at the nonpermissive temperature | 0.97% of 55,000 active | Potency, µM (highest dose often 46.1 µM), hits mostly cytotoxic | H1299 p53-null (neo) cells, 39C, ATPlite viability, 24 h; note: nearly all actives have a fitted effect of over 50% in size
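Luminescent ATP signal reported cell survival after H1299 lines (neo, p53 null; or p53 A138V) received up to 46 uM compound and 24 hr incubation at 39C.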
p53null 32C kill – kills p53 null cells at the permissive temperature. H1299-neo p53 null cells, ATP luminescence, 24 h, 32C. Potency, µM (top dose mostly 46.1 µM), most hits filed as cytotoxic. 0.62% of 55,000 active. AID 903; note: nearly all actives have a fitted effect of over 55% in size
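H1299-neo, 600 cells/well; overnight 37C; cpd up to 46 uM, 24 h at 32C; ATPlite luminescence after 20 min RT; normalized to DMSO (0%) and tamoxifen 100 uM (100% kill); Hill-fit AC50.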
FH mod – Identification of activators of human fumarate hydratase by quantitative high-throughput screening; FH coupled MDH/diaphorase resazurin fluorescence, 15 min; Potency, µM (top dose mostly 79.9 µM), hits mostly inhibitors; Fumarate hydratase, mitochondrial (Homo sapiens), P07954; 0.22% of 54,000 active; note: the screen sought activators but most active calls are inhibition curves; nearly all actives have a fitted effect of over 45% in size
Target sequence (P07954 whole entry, looked up): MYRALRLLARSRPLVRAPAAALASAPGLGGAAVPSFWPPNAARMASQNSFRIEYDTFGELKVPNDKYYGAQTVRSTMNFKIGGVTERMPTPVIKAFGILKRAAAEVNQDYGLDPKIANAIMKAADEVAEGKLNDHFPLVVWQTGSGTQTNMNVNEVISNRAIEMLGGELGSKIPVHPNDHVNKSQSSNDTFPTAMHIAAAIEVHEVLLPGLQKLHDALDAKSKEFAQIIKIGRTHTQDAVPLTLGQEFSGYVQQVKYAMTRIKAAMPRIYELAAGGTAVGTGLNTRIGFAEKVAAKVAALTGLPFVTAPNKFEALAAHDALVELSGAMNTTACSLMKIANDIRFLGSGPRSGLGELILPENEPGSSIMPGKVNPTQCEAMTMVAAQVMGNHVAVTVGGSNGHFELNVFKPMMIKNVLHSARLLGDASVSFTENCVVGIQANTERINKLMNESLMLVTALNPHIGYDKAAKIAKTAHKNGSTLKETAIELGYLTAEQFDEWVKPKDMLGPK
DRV1 agonist – agonists of human resolvin D1 receptor DRV1 (GPR32); O75388; CHO-K1 GPR32 beta-arrestin PathHunter luminescence, 90 min; zero percent set by DMSO-only wells; activation, % at 76.9 µM; 2.5% of 48,000 active; AID 1346428;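 active = activation of at least 60% and not above a set upper limit, about 1 call in 100 departs from these limits; inconclusive = activation of 40% to 60%, or above that upper limit; inactive = activation under 40%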
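Agonism was scored as beta-arrestin recruitment to ProLink-fused GPR32 in stably transfected CHO-K1 cells, giving a chemiluminescent beta-Gal signal; compounds were incubated 90 min at 37 °C.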
Hits are given with their value; n = inactive; u = inconclusive; x = not tested or not shown; [ ] = another dose, or the depositor's remark. Unless noted, calls come from the whole dose curve; as a rule, active = well fitted curve in the direction sought with a large enough effect; inconclusive = small, poorly fitted or top-dose-only effect, or another doubt; inactive = no such curve, though single readings can be large; an effect the other way counts as inactive or inconclusive.

SMILES | p53null 39C tox | p53null 32C kill | FH mod | DRV1 agonist
CC(C)C(C(=O)N1CCCC1C(=O)O)N(C)C(=O)C(O)Cc1ccccc1 (stereo unspecified) | x | x | n | x
COc1ccc(Cn2c(C(=O)O)c(CNCCc3ccco3)c3ccc(OC)cc32)cc1 | u | n | n | n
COc1cc2nc(N3CCN(C(=O)c4ccco4)C4CCCCC43)nc(N)c2cc1OC (stereo unspecified) | x | x | n | x
c1ccc(-c2cnn3cc(-c4ccc(OCCN5CCOCC5)cc4)cnc23)cc1 | x | x | n | x
O=C(NCCc1ccccc1)c1ccc(CSc2nc3cccnc3n2Cc2ccc(F)cc2)cc1 | n | n | n | n
C=C1CC[C@@H]2[C@@](C)(CO[C@@H]3O[C@H](CO)[C@@H](O)[C@H](O)[C@H]3O)[C@H](O)CC[C@@]2(C)[C@@H]1CC/C(C)=C/CO[C@@H]1O[C@H](CO)[C@@H](O)[C@H](O)[C@H]1O | x | x | n | x
O=C(O)c1ccnc2cc(-c3nc4ccccc4n3CCN3CCCCC3)sc12 | x | x | 13µM | x
O=C(Nc1ccc(Cl)cc1)N1CCC(c2ccccc2)C1 (stereo unspecified) | u | 4µM | n | n
CCn1ccc2c(OCC(=O)Nc3ccccc3C(F)(F)F)cccc2c1=O | n | n | n | 84.9
Cn1cc(S(=O)(=O)CC(=O)Nc2ccc3c(c2)OCCO3)c2ccccc21 | 28.2µM | u | x | x
CCOc1cc(/C=C(\C#N)C(=O)NCC2CCCO2)ccc1O (stereo unspecified) | n | n | n | n
CC1CCN(c2ccc(-c3cccc(NS(=O)(=O)c4ccc(Cl)s4)c3)nn2)CC1 | 10µM | 6.3µM | x | n
CC(=O)OC1C(O)/C(C)=C\C2C(OC(=O)c3ccccc3)C(C)CC2(OC(C)=O)C(OC(C)=O)C(C)/C=C/C(C)(C)C1OC(C)=O (stereo unspecified) | x | x | n | x
O=C(CCc1ccccc1)NCCc1csc(-c2cccc(F)c2)n1 | n | n | n | 85.5
Cc1ccc(/C=C/c2nc3ccccc3[nH]2)cc1 | 1.6µM | 0.4µM | n | n
CC1(C)CCC2(C(=O)O)C(O)CC3(C)C(=CCC4C5(C)CCC(OC6OC(CO)C(O)C(O)C6OC6OC(CO)C(O)C(O)C6OC6OCC(O)(CO)C6O)C(C)(C)C5CCC43C)C2C1 (stereo unspecified) | x | x | n | x
COc1ccc(OCC(=O)Nc2ccc(-c3nc4cc(Cl)ccc4o3)cc2)cc1 | n | n | n | n
O=C(N/N=C/c1ccccc1O)c1ccncc1 | x | x | n | 95.9
CC1CCc2c(sc(NC(=O)CCCOc3ccccc3)c2C(N)=O)C1 (stereo unspecified) | n | n | n | 96
CC1CCN(CCNC(=O)c2ccc(Cn3c(SCc4ccccc4)nc4cccnc43)cc2)CC1 | 13µM | u | n | n
COc1cc(NC(=O)CCc2c(C)nn(-c3ccc(N4CCCCC4)nn3)c2C)cc(OC)c1OC | n | n | x | n
CCOc1cc2ncc(C#N)c(Nc3ccc(F)c(Cl)c3)c2cc1NC(=O)/C=C/CN(C)C | x | x | n | x
CCCn1cc2c(nc(NC(=O)Nc3ccc(OC)cc3)n3nc(-c4ccco4)nc23)n1 | x | x | n | x
Cc1ccccc1-c1nc2ccccc2[nH]1 | n | n | x | x
O=C1CCSc2ccc(S(=O)(=O)Nc3ccc(Cl)c(C(F)(F)F)c3)cc2N1 | n | n | n | 71
Nc1cccc(CNC(=O)c2ccc(Oc3ccc(OCc4cccc(F)c4)cc3)nc2)c1 | x | x | n | x
CCN(CC)CCNC(=O)c1cc(-c2ccc(Br)s2)nc2ccccc12 | 25.1µM | n | n | n
CSc1cccc(N2C(=O)N(CC(=O)NCc3ccccc3Cl)c3ccccc3S2(=O)=O)c1 | n | n | n | 67
COc1ccc(C)cc1S(=O)(=O)Nc1cccc(-c2ccc(N3CCC(C)CC3)nn2)c1 | n | n | x | n
